Test results reported in PubChem BioAssay AID1159580 (chemical genetic matrix, 2015).
“And” between values parts separate entries of the source, which are not always exact repeats. Identical values can stand only once. In all, about 5,500 compounds went through this assay and about 2,000 (36%) were called active. Inconclusive results (about 18%) are left out. No stated cut-off is given here; in the data, active means normalized growth mostly below about 0.91 (no sharp cut-off); inconclusive means no clear call, values can overlap the other calls; inactive means mostly above about 0.92. The list shows a part of the results.

Test: chemical genetic growth profiling, strain panel (AID 1159580);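 further: tested at 20 µM; growth read once vehicle control cultures reached saturation at 30 °C; 1 = growth at the plate median or of vehicle wells; lower values mean less growth of the strain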
Settings: S. cerevisiae deletion strains, growth OD

Measured: normalized growth

OC[C@H]1O[C@@](CO)(O[C@@H]2O[C@H](CO)[C@@H](O)[C@H](O)[C@H]2O)[C@@H](O[C@@H]2O[C@H](CO)[C@@H](O)[C@H](O)[C@H]2O)[C@@H]1O
inactive: locus YAL013W, strain DEP1, active compounds read low 1.02 | locus YAL021C, strain ccr4, active compounds read low 1.01 | locus YAL026C, strain drs2, active compounds read low 1.02 | locus YAL030W, strain snc1, active compounds read low 1.02 | locus YBL061C, strain skt5, active compounds read low 1.02 | locus YBR009C, strain hhf1, active compounds read low 1.02 | locus YBR021W, strain FUR4, active compounds read low 1.01 | locus YBR023C, strain chs3, active compounds read low 1.02 | locus YBR171W, strain sec66, active compounds read low 1.03 | locus YBR229C, strain ROT2, active compounds read low 1.01 | locus YBR231C, strain swc5, active compounds read low 1.02 | locus YBR279W, strain paf1, active compounds read low 1.02 | locus YCL011C, strain gbp2, active compounds read low 1.02 | locus YCL016C, strain dcc1, active compounds read low 1.02 | locus YCL029C, strain bik1, active compounds read low 1.05 | locus YCL061C, strain MRC1, active compounds read low 1.01 | locus YCL069W, strain vba3, active compounds read low 1.01 | locus YCR088W, strain abp1, active compounds read low 1.01 | locus YDL005C, strain med2, active compounds read low 1.02 | locus YDL035C, strain GPR1, active compounds read low 1.04 | locus YDL040C, strain nat1, active compounds read low 1.01 | locus YDL074C, strain BRE1, active compounds read low 1.09 | locus YDL101C, strain DUN1, active compounds read low 1.02 | locus YDL134C, strain PPH21, active compounds read low 1.05 | locus YDL185W, strain tfp1, active compounds read low 1.01 | locus YDL192W, strain arf1, active compounds read low 1.04 | locus YDR001C, strain nth1, active compounds read low 1.02 | locus YDR069C, strain doa4, active compounds read low 1.04 | locus YDR101C, strain arx1, active compounds read low 1.01 | locus YDR137W, strain rgp1, active compounds read low 1.02 | locus YDR159W, strain sac3, active compounds read low 1.02 | locus YDR162C, strain NBP2, active compounds read low 1.07 | locus YDR195W, strain ref2 1.01 | locus YDR297W, strain sur2, active compounds read low 1.02 | locus YDR318W, strain mcm21, active compounds read low 1.06 | locus YDR334W, strain swr1, active compounds read low 1.02 | locus YDR335W, strain msn5, active compounds read low 1.02 | locus YDR388W, active compounds read low 1.01 | locus YDR392W, strain spt3, active compounds read low 0.969 | locus YDR502C, strain sam2, active compounds read low 1.05 | locus YEL003W, strain gim4, active compounds read low 1.03 | locus YEL037C, strain rad23, active compounds read low 1.02 | locus YEL061C, strain CIN8 (second series), active compounds read low 1.02 | locus YEL061C, strain CIN8, active compounds read low 1.01 | locus YER015W, strain faa2, active compounds read low 1.02 | locus YER016W, strain bim1, active compounds read low 1.02 | locus YER110C, active compounds read low 1.01 | locus YER111C, strain swi4, active compounds read low 1.02 | locus YER155C, strain BEM2 (second series), active compounds read low 1.03 | locus YER155C, strain BEM2, active compounds read low 1.02 | locus YER167W, strain BCK2, active compounds read low 1.01 | locus YFR010W, strain ubp6, active compounds read low 1.02 | locus YGL078C, strain dbp3, active compounds read low 1.04 | locus YGL086W, strain mad1, active compounds read low 1.03 | locus YGL167C, strain pmr1, active compounds read low 1.02 | locus YGL173C, strain kem1, active compounds read low 1.03 | locus YGL227W, strain vid30, active compounds read low 1.02 | locus YGL240W, strain doc1, active compounds read low 1.02 | locus YGL248W, strain PDE1, active compounds read low 1.05 | locus YGL253W, strain hxk2, active compounds read low 1.02 | locus YGR078C, strain PAC10, active compounds read low 1.04 | locus YGR135W, strain pre9, active compounds read low 1.04 | locus YGR252W, strain gcn5, active compounds read low 1.09 | locus YHR013C, strain ard1, active compounds read low 1.03 | locus YHR027C, strain rpn1, active compounds read low 1.02 | locus YHR030C, strain SLT2, active compounds read low 1.01 | locus YHR079C, strain IRE1 (second series), active compounds read low 1.01 | locus YHR079C, strain IRE1, active compounds read low 1.02 | locus YHR094C, strain hxt1, active compounds read low 1 | locus YHR129C, strain ARP1, active compounds read low 1.02 | locus YHR142W, strain chs7, active compounds read low 1.01 | locus YHR200W, strain rpn10, active compounds read low 1.03 | locus YIL066C, strain RNR3, active compounds read low 1.03 | locus YIL073C, strain SPO22, active compounds read low 1.05 | locus YIL125W, strain kgd1, active compounds read low 1.02 | locus YIR030C, strain dcg1, active compounds read low 1.01 | locus YJL092W, strain hpr5, active compounds read low 1.02 | locus YJL095W, strain BCK1 (second series), active compounds read low 1.02 | locus YJL095W, strain BCK1, active compounds read low 1.08 and 1 | locus YJL115W, strain asf1, active compounds read low 1.02 | locus YJL129C, strain trk1, active compounds read low 1.01 | locus YJL134W, strain LCB3, active compounds read low 1.01 | locus YJL154C, strain vps35, active compounds read low 1.01 | locus YJL164C, strain tpk1, active compounds read low 1 | locus YJL166W, strain qcr8, active compounds read low 1.02 | locus YJL168C, strain set2, active compounds read low 1.02 | locus YJL187C, strain SWE1 (second series), active compounds read low 1.05 | locus YJL187C, strain SWE1, active compounds read low 1.02
